Counter-ions that a name gives are not always drawn.
Key:
[1] = test system: Staphylococcus aureus MW2 delta-mecA (mecA-); assay: normalized GFP fluorescence (growth of mecA- strain) (fraction of control range); higher = more growth of mecA- strain; details: compound concentration: 150 uM; cefoxitin: subinhibitory; fluorescent label: GFP
Procedure, shortened: (§1)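 Fluorescence from DsRed (540/590) and GFP (485/520) was recorded after 20 h of static growth at 37 °C and 90% humidity. The wells held a 1:1 mix of pre-induced S. aureus MW2 cells, gene-bearing with DsRed and gene-deleted with GFP, in LB with a daily-set subinhibitory antibiotic dose, dispensed at 5 µL/well onto 150 μM compound (1.5% DMSO) in 1536-well plates, single replicate. Each channel was scaled per plate between single-strain control medians, excluding plates with high untreated ratios and rows with DsRed/GFP >10.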

[2] = test system: Staphylococcus aureus MW2 (mecA+); assay: normalized DsRed fluorescence (growth of mecA+ strain) (fraction of control range); higher = more growth of mecA+ strain; details: compound concentration: 150 uM; cefoxitin: subinhibitory; fluorescent label: DsRed
Procedure, shortened: as §1

Compound	normalized GFP fluorescence [1]	normalized DsRed fluorescence [2]
C[C@@H]1C[C@H]2[C@@H]3CCC4=CC(=O)C=C[C@]4(C)[C@@]3(Cl)[C@@H](O)C[C@]2(C)[C@@]1(OC(=O)c1ccco1)C(=O)CCl	0.456	1.18
c1ccc2[nH]c(-c3cscn3)nc2c1	0.302	0.444
C#C[C@]1(O)CC[C@H]2[C@@H]3CCC4=CC(=O)CC[C@@H]4[C@H]3CC[C@@]21CC	0.305	1.05
C[C@H]1[C@H](OC(=O)CCC(=O)O)O[C@@H]2O[C@@]3(C)CC[C@H]4[C@H](C)CC[C@@H]1[C@@]24OO3	0.737	0.712
CCC1(C)CC(=O)NC1=O (stereo unspecified)	0.678	0.691
CO[C@H]1C[C@@H]2CC[C@@H](C)[C@@](O)(O2)C(=O)C(=O)N2CCCC[C@H]2C(=O)O[C@H]([C@H](C)C[C@@H]2CC[C@@H](OCCO)[C@H](OC)C2)CC(=O)[C@H](C)/C=C(\C)[C@@H](O)[C@@H](OC)C(=O)[C@H](C)C[C@H](C)/C=C/C=C/C=C/1C [Everolimus (RAD001)]	-0.00462	1.72
N=C(N)N	0.207	0.654
CNC(=O)c1cc(Oc2ccc(NC(=O)Nc3ccc(Cl)c(C(F)(F)F)c3)c(F)c2)ccn1 [Regorafenib (BAY 73-4506)]	0.0128	0.0729
COc1ccc(-c2cc(=O)c3c(O)cc(O[C@@H]4O[C@H](CO[C@@H]5O[C@@H](C)[C@H](O)[C@@H](O)[C@H]5O)[C@@H](O)[C@H](O)[C@H]4O)cc3o2)cc1O [Diosmin]	0.55	1.27
Cc1cc(-c2ccccc2)nnc1NCCN1CCOCC1	0.44	0.611
COc1ccc2cccc(CCNC(C)=O)c2c1 [Agomelatine]	0.243	0.62
Cn1c(=O)c2c(ncn2C)n(C)c1=O	0.319	0.708
Nc1c(Br)cc(Br)cc1CN[C@H]1CC[C@H](O)CC1 [Ambroxol HCl]	0.21	0.849
CC(=O)O[C@H]1CC[C@@]2(C)C(=CC[C@@H]3[C@@H]2CC[C@]2(C)C(c4cccnc4)=CC[C@@H]32)C1 [Abiraterone Acetate (CB7630)]	0.278	0.65
CC(C)OC(=O)OCOP(=O)(CO[C@H](C)Cn1cnc2c(N)ncnc21)OCOC(=O)OC(C)C [Tenofovir Disoproxil Fumarate]	0.238	0.514
CC(C)Cn1cnc2c(N)nc3ccccc3c21	0.18	1.09
O=c1[nH]c(=O)n([C@H]2C[C@H](O)[C@@H](CO)O2)cc1I [Idoxuridin]	0.512	0.959
O=C(O)c1cccnc1 [Niacin (Nicotinic acid)]	0.536	0.614
CCOc1ccccc1OC(c1ccccc1)C1CNCCO1 (stereo unspecified) [Reboxetine mesylate]	0.435	0.581
CCCCC(=O)N(Cc1ccc(-c2ccccc2-c2nnn[nH]2)cc1)[C@H](C(=O)O)C(C)C	0.105	0.898
COc1cc(Nc2ncc(F)c(Nc3ccc4c(n3)N(COP(=O)(O)O)C(=O)C(C)(C)O4)n2)cc(OC)c1OC	0.774	0.602
Nc1nc(=O)[nH]cc1F	0.282	0.62

Compound	normalized GFP fluorescence [1]	normalized DsRed fluorescence [2]
CCCS(=O)(=O)Nc1ccc(F)c(C(=O)c2c[nH]c3ncc(-c4ccc(Cl)cc4)cc23)c1F [Vemurafenib (PLX4032)]	0.416	0.489
CC(C)c1nc(N(C)S(C)(=O)=O)nc(-c2ccc(F)cc2)c1/C=C/[C@@H](O)C[C@@H](O)CC(=O)O	0.207	0.514
CO[C@H]1C(=O)[C@]2(C)[C@@H](OC)C[C@H]3OC[C@@]3(OC(C)=O)[C@H]2[C@H](OC(=O)c2ccccc2)[C@]2(O)C[C@H](OC(=O)[C@H](O)[C@@H](NC(=O)OC(C)(C)C)c3ccccc3)C(C)=C1C2(C)C [Cabazitaxel (Jevtana)]	0.256	1.24
CCN(CC)CCOC(=O)c1ccc(N)cc1	0.335	0.634
Cc1c(O)c(=O)ccn1C [Deferiprone]	0.292	0.96
COc1ccc2[nH]c([S@@+]([O-])Cc3ncc(C)c(OC)c3C)nc2c1	0.281	1.15
O=C1Cc2cc(CCN3CCN(c4nsc5ccccc45)CC3)c(Cl)cc2N1	0.33	0.989
COC(=O)[C@H]1[C@H]2C[C@@H]3c4[nH]c5cc(OC)ccc5c4CCN3C[C@H]2C[C@@H](OC(=O)c2cc(OC)c(OC)c(OC)c2)[C@@H]1OC	0.0258	1.04
CC(=O)OCC(=O)[C@@]12OC3(CCCC3)O[C@@H]1C[C@H]1[C@@H]3CCC4=CC(=O)C=C[C@]4(C)[C@@]3(F)[C@@H](O)C[C@@]12C	0.197	0.883
O=C(NC[C@H]1CN(c2ccc(N3CCOCC3=O)cc2)C(=O)O1)c1ccc(Cl)s1 [Rivaroxaban (Xarelto)]	0.0017	0.837
CC(C)N1CCN(c2ccc(OCC3COC(Cn4cncn4)(c4ccc(Cl)cc4Cl)O3)cc2)CC1 (stereo unspecified)	0.199	0.734
CCN(CC)C(=O)C1(c2ccccc2)CC1CN (stereo unspecified)	0.155	0.617
NC(=O)c1cn(Cc2c(F)cccc2F)nn1 [Rufinamide (Banzel)]	0.199	0.955
Clc1ccc(CSC(Cn2ccnc2)c2ccc(Cl)cc2Cl)cc1 (stereo unspecified)	-0.00367	0.00806
CCCNC(C)C(=O)Nc1c(C)csc1C(=O)OC (stereo unspecified) [Articaine HCl]	0.567	0.672
CC(=O)NS(=O)(=O)c1ccc(N)cc1	0.792	0.694
C[N+](C)(C)CC(=O)O	0.229	0.899
CC1(C)[C@@H](O)CC[C@]2(C)[C@H]3C(=O)C=C4[C@@H]5C[C@@](C)(C(=O)O)CC[C@]5(C)CC[C@@]4(C)[C@]3(C)CC[C@@H]12 [Enoxolone (Glycyrrhetin)]	0.0336	0.987
CCCN(CCC)C(=O)C(CCC(=O)O)NC(=O)c1ccccc1 (stereo unspecified)	0.792	0.55
CCN1CC(CCN2CCOCC2)C(c2ccccc2)(c2ccccc2)C1=O (stereo unspecified)	0.294	0.634
Cc1nnc(C(C)C)n1C1C[C@H]2CC[C@@H](C1)N2CC[C@H](NC(=O)C1CCC(F)(F)CC1)c1ccccc1 (stereo in doubt) [Maraviroc]	0.747	0.67
